Screening data: PubChem BioAssay, National Center for Advancing Translational Sciences (NCATS)
In the library only some 10% were active in any assay of this set; here they are far more common.
GPT2 inh = inhibitors of human GPT2 alanine aminotransferase | actives 0.25% (n = 100,000) | Potency, µM (top dose mostly 57.7 µM), for the others: at the top dose activity change, negative = inhibition, usual class: inhibitors | Q8TD30 | Recombinant GPT2, coupled pyruvate oxidase/HRP Amplex Red fluorescence | AID 1671188; also: % is scaled to controls: 0 for no effect and ±100 for the full control effect; nearly all actives have a fitted effect of over 60% in size
Target sequence (Q8TD30 whole entry, looked up): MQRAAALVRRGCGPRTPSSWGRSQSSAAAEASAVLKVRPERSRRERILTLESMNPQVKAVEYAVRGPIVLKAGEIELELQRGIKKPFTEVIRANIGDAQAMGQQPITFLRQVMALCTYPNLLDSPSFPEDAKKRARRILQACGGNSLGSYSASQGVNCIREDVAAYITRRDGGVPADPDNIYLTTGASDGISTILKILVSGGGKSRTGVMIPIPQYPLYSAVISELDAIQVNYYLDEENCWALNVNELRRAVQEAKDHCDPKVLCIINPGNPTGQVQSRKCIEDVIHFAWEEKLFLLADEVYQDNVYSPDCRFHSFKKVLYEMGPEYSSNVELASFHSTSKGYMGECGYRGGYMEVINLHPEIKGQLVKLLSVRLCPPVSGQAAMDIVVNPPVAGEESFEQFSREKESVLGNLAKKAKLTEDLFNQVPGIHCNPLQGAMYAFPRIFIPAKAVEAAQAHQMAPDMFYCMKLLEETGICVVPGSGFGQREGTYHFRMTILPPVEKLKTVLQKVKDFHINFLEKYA
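Recombinant GPT2 (10ng/uL) with 250uM a-KG and 2mM L-alanine, 30 min at room temperature, in HEPES pH 7.5 buffer. Pyruvate detected by pyruvate oxidase/HRP/Amplex Red fluorescence after 30 min in the dark; AOA (50uM) as positive control.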
Luciferase inh = inhibitors of firefly (Photinus pyralis) luciferase; P08659; actives 2.5% (n = 76,000); purified P. pyralis luciferase, luminescence, biochemical; Potency, µM (titrated, usually from 115 µM), actives largely listed as inhibitors; also: % is scaled to controls: 0 for no effect and ±100 for the full control effect; nearly all actives have a fitted effect of over 65% in size
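Inhibitors were tested against purified firefly luciferase in a biochemical, low-substrate format (both substrates at 10uM) and luminescence measured with a CCD imager.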
HEK293 tox = HEK 293 cell cytotoxicity; HEK 293 viability, ATP luminescence (CellTiter-Glo), 48-72 h; Potency, µM (titrated, usually from 115 µM), for the others: at the highest dose activity change, negative = cytotoxicity, usual class: inhibitors; actives 6.6% (n = 94,000); AID 1345083; also: % is scaled to controls: 0 for no effect and ±100 for the full control effect; nearly all actives have a fitted effect of over 60% in size
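Cytotoxicity was scored by loss of ATP-coupled luminescence (CellTiter-Glo) in HEK 293 cells. Compound treatment ran 48 or 72 hr at 37 degree Celsius, 5% CO2, 95% humidity.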
NIH3T3 tox = NIH 3T3 cell cytotoxicity; NIH 3T3 viability, CellTiter-Glo ATP luminescence, 48-72 h; Potency, µM (series often up to 96.7 µM), without a hit: at the highest dose activity change, negative = cytotoxicity, usual class: inhibitors; actives 4.3% (n = 94,000); also: % is scaled to controls: 0 for no effect and ±100 for the full control effect; nearly all actives have a fitted effect of over 55% in size
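NIH 3T3 cells at 400 cells/well received 23 nL of compound by pintool and were incubated 48 or 72 h at 37 °C. Viability was read as ATP-coupled CellTiter-Glo luminescence.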
hNpr1 antagonist = antagonists of human natriuretic peptide receptor Npr1; HEK293 hNpr1 GloSensor cGMP, ANP-stimulated luminescence; actives 1.6% (n = 76,000); P16066; Potency, µM (highest dose often 46.3 µM), inactives show top-dose activity change, negative = inhibition, most hits filed as inhibitors; calls by dose curve; also: % is scaled to controls: 0 for no effect and ±100 for the full control effect; nearly all actives have a fitted effect of over 60% in size
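Compound pre-incubated 30 min at room temperature on GloSensor-loaded HEK293 cells stably carrying hNpr1 and the pGS-40F cGMP biosensor. Stimulation uses hNppA at 0.1 nM final; luminescence is taken at baseline and 20 min post-agonist.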
NPR1 antag cnf = hNpr1 antagonism, confirmation assay; HEK293 hNpr1 cGMP GloSensor luminescence, ANP-stimulated; AID 1347044; shares compounds with hNpr1 antagonist; actives 76% (n = 1,400); Potency, µM (highest dose often 57.6 µM), for inactives: at the top dose activity change, negative = inhibition, usual class: inhibitors; calls by dose curve; also: nearly all actives have a fitted effect of over 70% in size
NPR2 antag = selectivity test of Npr1 antagonists against human Npr2 | shares compounds with hNpr1 antagonist | HEK293 hNpr2 GloSensor cGMP luminescence, CNP-stimulated | Potency, µM (highest dose often 57.6 µM), inactives show top-dose activity change, negative = inhibition, actives largely listed as inhibitors | actives 67% (n = 1,400) | AID 1347046; calls by dose curve; also: nearly all actives have a fitted effect of over 70% in size
FLuc inh counter = inhibits firefly luciferase, false Npr1 antagonist flag. shares compounds with hNpr1 antagonist. purified FLuc enzyme, luminescence, Km substrate. Potency, µM (highest dose often 57.6 µM), without a hit: at the top dose activity change, negative = inhibition, actives largely listed as inhibitors. actives 0.7% (n = 1,400). AID 1347047; also: 0% is about no effect
GloSensor cGMP = reduces cGMP signal in GloSensor control cells. HEK293 GloSensor cGMP, SNP-stimulated, luminescence. AID 1347051. actives 69% (n = 1,400). Potency, µM (series often up to 57.6 µM), for the others: top-dose activity change, negative = inhibition, hits mostly inhibitors. shares compounds with hNpr1 antagonist; calls by dose curve; also: % is scaled to controls: 0 for no effect and ±100 for the full control effect; nearly all actives have a fitted effect of over 70% in size
* = called active by the depositor; i = inactive; ? = inconclusive; / = no result shown; [ ] = another dose, or the depositor's remark. Unless noted, calls follow the shape of the dose curve; as a rule, active = well fitted curve in the direction sought with a large enough effect; inconclusive = small, poorly fitted or top-dose-only effect, or another doubt; inactive = no such curve, though single readings can be large; an effect the other way counts as inactive or inconclusive. Potency is read from the fitted curve at half-maximal effect.

SMILES	GPT2 inh	Luciferase inh	HEK293 tox	NIH3T3 tox	hNpr1 antagonist	NPR1 antag cnf	NPR2 antag	FLuc inh counter	GloSensor cGMP
CC(C)(CC(=O)O)CC(=O)N1CCN2C(=O)c3cc(-c4ccc(Cl)cc4)ccc3NC(=O)[C@H]2C1	i	i	0%	-1%	-3%	/	/	/	/
CCOc1ccc(C(=O)N2CCC(Cc3nc(-c4cccc(OC)c4)no3)CC2)cc1	-8%	i	?	?	7.1µM*	9.7µM*	12µM*	-1%	9.7µM*
CCNc1cc(N2CCC(CCC(=O)N3CCN(c4cccc(OC)c4)CC3)CC2)ncn1	i	i	35µM*	?	11µM*	17µM*	19µM*	-19%	17µM*
CC(=O)Nc1ccc(NC(=O)c2cc3c(n2C)CCN(Cc2ccccc2)C3)cc1	-25%	i	-13%	-23%	1%	/	/	/	/
O=C(c1cccc(F)c1)N1CCN(c2cc(-c3ccc(Cl)cc3)[nH]n2)CC1	-1%	i	?	?	?	24µM*	?	-5%	?
Clc1cccc(CN2CC[C@H](c3nc4ccccc4[nH]3)C2)c1	0%[88.5 µM]	i	20µM*	?	25µM*	40µM*	?	-2%[86.2 µM]	?
CCc1nc2c(c(-c3ccc(O)cc3)n1)CN(Cc1ccsc1)CC2	?	/	-15%	-38%	/	/	/	/	/
COc1ccc(NC(=O)O[C@@H]2CO[C@H]3[C@@H]2OC[C@@H]3Nc2nccc(-c3cccc(C#N)c3)n2)cc1	0%	i	-26%	-14%	-1%	/	/	/	/
CC(C)(C)c1ccc(C(=O)N2CCC(c3n[nH]c(=O)n3Cc3ccc(F)cc3)CC2)cc1	i	i	?	?	11µM*	24µM*	22µM*	2%	22µM*
CC1=C(C(=O)Nc2ccccc2)C(c2cccc(C)c2)N2C(CC(=O)NC3CC3)=CSC2=N1 (configuration not stated)	i	i	?	?	?	?	?	-2%	?
COc1ccc(-c2cc(N3CCCN(C(=O)c4ccccc4OC)CC3)n[nH]2)cc1	?	i	-26%	-22%	-2%	/	/	/	/
COc1ccccc1-c1cn2c(n1)CO[C@@H](CNC(=O)NC(C)C)C2	i	i	-10%[172 µM]	-3%[138 µM]	4%[70.6 µM]	/	/	/	/
COc1ccc(-c2noc(CC3CCN(C(=O)c4ccc(OC)nc4)CC3)n2)cc1	3%	i	?	?	7.1µM*	5.4µM*	6.1µM*	1%	5.4µM*
COc1ccc(-c2ccc3ncc(Nc4ccc(C(N)=O)cc4)n3n2)cn1	?	i	?	?	-2%[70.6 µM]	/	/	/	/
Cc1nn2c(c1-c1cccnc1N1CCOCC1)N(CC1CCOCC1)CCC2	-4%[88.5 µM]	i	?	35µM*	?	?	?	5%[86.2 µM]	?
C=C1CC[C@@H]2[C@](C)(CO)[C@H](O)CC[C@@]2(C)[C@@H]1C/C=C1/C(=O)OCC1OC(=O)/C(=C/CO)C(O)C[C@@H]1C(=C)CC[C@@H]2[C@](C)(CO)[C@H](O)CC[C@]21C (some centres not stated)	i	/	/	/	/	/	/	/	/
Cc1nn2c(c1-c1ccccc1OCc1ccccc1)N(Cc1ccc(C(=O)O)s1)CCC2	-20%	i	35µM*	32µM*	6.3µM*	5.4µM*	7.7µM*	-9%	6.1µM*
COc1ccc(-c2nccn3cc(C(=O)NCc4cccnc4)nc23)cc1	1%	i	-29%	?	11µM*	24µM*	19µM*	1%	4%
CNC(=O)c1cc(C)nc2onc(C3CCCN(C(=O)c4ccccc4Cl)C3)c12 (configuration not stated)	/	/	1%	-23%	/	/	/	/	/
O=C(NC1CCCCCC1)C1CCN(c2cc(C(F)(F)F)ncn2)CC1	i	i	-31%	-29%	?	/	/	/	/
O=C1NC2(CCN(Cc3ccc(OC(F)(F)F)cc3)C2)Oc2ccccc21 (configuration not stated)	3%	i	?	?	8%	/	/	/	/
Cc1ccc(CN2C[C@@H](CO)[C@H](c3nc(-c4ccncc4)no3)C2)cc1	-19%	i	?	?	11µM*	24µM*	24µM*	-7%	24µM*
O=[S+]1([O-])NC2(CCN(Cc3ccc(OC(F)(F)F)cc3)C2)CNc2ccccc21 (configuration not stated)	i	i	50µM*	?	?	9.7µM*	12µM*	0%	11µM*
O=C(Nc1ccc(F)c(Cl)c1)c1cc2n(n1)CC(c1ccc3c(c1)OCO3)OC2 (configuration not stated)	0%	i	45µM*	?	?	27µM*	?	-9%	?
O=C(c1nc2cccnc2n(C2CC2)c1=O)N1CCN([S+](=O)([O-])c2cccs2)CC1	i	/	i	-7%	/	/	/	/	/
Cc1nn2c(c1-c1ccnn1C(C)C)N(Cc1cccc(C#N)c1)CCC2	-6%[88.5 µM]	i	14µM*	14µM*	?	2.8µM*	?	-1%[86.2 µM]	?
COC(=O)N1CCCN(c2ccc3nnc(C)n3n2)CC1	/	/	-3%[172 µM]	-27%[138 µM]	/	/	/	/	/
Cc1ccccc1C(=O)N1CCN(c2cc(-c3ccc(Cl)cc3)[nH]n2)CC1	0%	i	?	?	11µM*	19µM*	24µM*	-6%	17µM*
O=Cc1cccc(-c2ccc(C(=O)O)o2)c1	0%[88.5 µM]	/	i	i	/	/	/	/	/
CNC(=O)c1cccc(NC(=O)c2nc(C(O)c3ccccc3F)oc2C)c1 (configuration not stated)	-2%[88.5 µM]	i	79µM*	?	35µM*	31µM*	31µM*	2%[86.2 µM]	31µM*
